Experimental findings from PubChem BioAssay AID1851 (National Center for Advancing Translational Sciences (NCATS), 2009) are described below.

About 5,100 (32%) of roughly 16,000 compounds were called active. About 25% were inconclusive and are not listed. This is one part of the list. Unmarked numbers belong to inactive results. The call rests on the fitted dose curve; in most records, active means well fitted curve in the direction sought with a large enough effect; inconclusive means small, poorly fitted or top-dose-only effect, or effect the other way; inactive means no such curve, though single readings can be large or run the other way.
On the % scale 0 is the no-effect control and ±100 the full control effect.

Sequence of Cytochrome P450 3A4 (Homo sapiens) (P08684 whole entry, looked up): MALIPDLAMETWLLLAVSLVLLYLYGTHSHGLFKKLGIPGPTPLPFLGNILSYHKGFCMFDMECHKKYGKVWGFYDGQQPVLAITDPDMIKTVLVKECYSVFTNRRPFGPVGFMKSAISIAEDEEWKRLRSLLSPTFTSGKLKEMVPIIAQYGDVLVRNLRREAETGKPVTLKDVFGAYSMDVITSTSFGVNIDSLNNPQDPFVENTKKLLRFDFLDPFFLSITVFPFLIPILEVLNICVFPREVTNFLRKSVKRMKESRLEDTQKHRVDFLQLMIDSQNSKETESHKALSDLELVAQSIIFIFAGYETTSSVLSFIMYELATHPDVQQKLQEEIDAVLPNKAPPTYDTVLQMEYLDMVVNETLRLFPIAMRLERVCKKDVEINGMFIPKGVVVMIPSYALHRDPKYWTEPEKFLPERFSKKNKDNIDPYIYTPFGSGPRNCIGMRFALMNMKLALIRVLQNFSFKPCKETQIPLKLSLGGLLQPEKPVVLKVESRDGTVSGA

This assay has as its target Cytochrome P450 3A4 (Homo sapiens) (UniProt P08684). As to the kind of experiment: Cytochrome panel assay with activity outcomes. The conditions noted are these: recombinant CYP, pro-luciferin dealkylation, luminescence, p450-cyp3a4; series mostly up to 57.1 µM; activity, negative = inhibition: at the top concentration.
Take `O=C1NCCN1Cc1cccc(Cl)c1`: the “activity, negative = inhibition” value is -19%.

For the molecule `CC(=O)NNC(=O)CCC(=O)Nc1ccccc1`, the “activity, negative = inhibition” value is 6.14% [at 2.29 µM].

Take `CCCCOc1ccc(CNn2c(C)nc3ccccc3c2=O)cc1`: the AC50 was 1.58 µM (active).

`C[C@@H]1CCC[C@H](C)N1NC(=O)c1ccc(Cl)c(S(N)(=O)=O)c1`: the activity, negative = inhibition was -15.3% [at 25.6 µM].

With `OCCn1cnc2c(SCc3ccccc3)ncnc21`, the activity, negative = inhibition was -4.24% [at 11.4 µM].

Turning to `Cc1cccc(-n2cccc2)c1C#N`, the “activity, negative = inhibition” value was 0.0083%.

As to `COc1ccc(C(=O)N2CCC3(CC2)CN(C(=O)Nc2cccc(C#N)c2)C3)cc1`, the AC50 is 15.8 µM (active).

Take `Cc1ccc(NC(=O)NNC(=O)C2CC(c3cccnc3)=NO2)cc1` (stereo not given): the “activity, negative = inhibition” value was 12.9%.

As for `CC(=O)Nc1ccc(-c2nnc(SCC(=O)c3ccc4c(c3)Cc3ccccc3-4)n2C)cc1`, the AC50 was 12.6 µM (active).

`Cc1cccc(C(=O)NNC(=O)C(=O)NC(C)(C)C)c1`: the “activity, negative = inhibition” value was -10.6%.

For `COc1ccc2[nH]cc(CCNc3ccnc(-c4ccccc4Cl)n3)c2c1`, the AC50 (commonly the midpoint of the concentration-response curve, whichever way the signal moves) was 2 µM (active).

For the molecule `COc1ccc(S(=O)(=O)N2CC3C4C=CC(C4)C3C2)cc1` (stereo not given), the AC50 is 14.1 µM (active).

Regarding `Cn1nnnc1SCc1ccc(C(=O)Nc2ccc(Br)cc2)cc1`, the “activity, negative = inhibition” value is -23%.

`Cc1ccc(S(=O)(=O)CC(O)CN2CCCC2=O)cc1` (stereo not given): the “activity, negative = inhibition” value is -2.08%.

Turning to `Cc1cnc(CNc2ncncc2-c2ccc(N(C)C)cc2)cn1`, the AC50 was 2 µM (active).

On to `COc1ccc2c(c1)-c1c(sn(-c3ccc(OC)c(OC)c3)c1=S)C(C)(C)N2`, for which the activity, negative = inhibition is -15.9% [at 2.29 µM].

`CN(Cc1ccco1)c1ccnc(-c2cccnc2)n1`: the AC50 is 12.6 µM (active).

For `O=C(N/N=C/c1ccc(O)cc1)c1ccc(COc2cc(Cl)ccc2Cl)o1`, the activity, negative = inhibition is -27.3% [at 2.29 µM].

On to `COC(=O)[C@@]1(Cc2ccc(OC)cc2)[C@H]2c3cc(C(=O)N4CCCC4)n(Cc4nc5ccccc5[nH]4)c3C[C@H]2CN1C(=O)c1ccccc1`, for which the AC50 is 2 µM (active).

For the molecule `O=C(CN1C(=O)c2ccccc2S1(=O)=O)Nc1ccccc1`, the “activity, negative = inhibition” value is 12.5%.

Take `Cc1ccc(Nc2c([N+](=O)[O-])ccc3c2=NC2(CCCCC2)N=3)cc1`: the AC50 was 7.08 µM (active).

`O=C(c1sc2ccccc2c1Cl)N(Cc1ccccc1)C1CCS(=O)(=O)C1` (stereo not given): the AC50 was 11.2 µM (active).

Take `COCCCNC(=O)C(=O)N/N=C/c1ccc(OCC(=O)Nc2cccc(Cl)c2C)c(OC)c1`: the activity, negative = inhibition was 7.9% [at 2.29 µM].

As for `CCn1c(SCC(=O)c2ccc(OC)cc2)nnc1C1CC1`, the AC50 was 22.4 µM (active).

Take `COc1ccc(C(=O)O/N=C/c2ccc(S(=O)c3ccc(Cl)cc3)nc2)cc1` (stereo not given): the “activity, negative = inhibition” value was 7.76%.

On to `Cc1cc(C)c2cc(C#N)c(NCCOC(=O)c3ccccc3C)nc2c1`, for which the AC50 was 7.08 µM (active).

In the case of `COc1ccc2[nH]cc(CCNc3ccnc(-c4ccccc4C(F)(F)F)n3)c2c1`, the AC50 is 2 µM (active).

Consider `Cc1cccc(NC(=S)NC(=O)c2cc(-c3ccccc3)nc3ccccc23)c1`, for which the activity, negative = inhibition was -27.7% [at 11.4 µM].

`COC(=O)N1CCC2(CCCN(Cc3ccccc3)C2)CC1`: the “activity, negative = inhibition” value was -29%.

With `CN(C)C(=O)c1ccc(-c2cncnc2NC2CCNCC2)cc1`, the “activity, negative = inhibition” value was -16%.

Take `COc1ccc(CNc2nc3ccccc3n2Cc2ccccc2)cc1OC`: the AC50 is 3.98 µM (active).

With `CCn1c(CCCc2nc3c([nH]2)c(=O)n(C)c(=O)n3C)nc2c1c(=O)n(C)c(=O)n2C`, the activity, negative = inhibition was -26.8% [at 11.4 µM].

In the case of `C=CCNC(=O)C1CCN(S(=O)(=O)CC)CC1`, the “activity, negative = inhibition” value was 3.37%.

For `O=C(O)c1ccccc1Nc1cccc(OCc2ccc3ccccc3n2)c1`, the AC50 is 1.58 µM (active).

On to `CC(C)C(=O)NCCn1ccc2ccccc21`, for which the AC50 is 12.6 µM (active).

Regarding `CC(=O)Nc1ccc(NCN2C(=O)C3C4CCC(C4)C3C2=O)cc1` (stereo not given), the “activity, negative = inhibition” value is -16.7%.

Turning to `COC(=O)Nc1nc2ccc(C(=O)c3cccs3)cc2[nH]1`, the “activity, negative = inhibition” value is -18%.

Regarding `COc1ccccc1CNCC(O)(c1ccc(Cl)cc1)c1ccc(Cl)cc1`, the AC50 was 3.55 µM (active).

Turning to `Cc1c(NC(=O)C(C)N2C(=O)c3ccccc3C2=O)c(=O)n(-c2ccccc2)n1C` (stereo not given), the “activity, negative = inhibition” value is -4.89%.

For `COc1ccc(-c2nc3cnc(N4CCNCC4)nc3n(C3CC3)c2=O)cc1`, the AC50 is 10 µM (active).

Consider `O=S(=O)(c1ccccc1)N1CCC2(CCCN(Cc3nccs3)C2)CC1`, for which the AC50 is 3.16 µM (active).

For `Cc1nc(Oc2ccc(Cl)cc2)c2oc3ccccc3c2n1`, the activity, negative = inhibition was 5.99% [at 2.29 µM].

For the molecule `O=c1c(-c2cc(F)cc(F)c2)nc2cncnc2n1-c1ccccc1`, the “activity, negative = inhibition” value was -35.4%.

On to `Cc1ccc(NC(=O)Cn2nc([N+](=O)[O-])c(Br)c2C)cc1C`, for which the activity, negative = inhibition was -24.1% [at 2.29 µM].

In the case of `O=C1CCC(c2ccccc2)(c2ccccc2)CC1`, the activity, negative = inhibition is 10.5% [at 11.4 µM].

For the molecule `O=C(N/N=C/c1ccccn1)c1ccco1`, the “activity, negative = inhibition” value is -7.11%.

With `CCCC1(C)Nc2ccccc2-c2nc3ccccc3n21` (stereo not given), the AC50 was 12.6 µM (active).

As to `Cc1ccc(NC(=O)c2cc(Cl)nc3ccccc23)cc1`, the AC50 was 10 µM (active).

As to `Cc1cccc(C(=O)NC(=S)N2CCN(C)CC2)c1`, the “activity, negative = inhibition” value was -11.2%.

Regarding `CN(C)C(=O)c1ccc(-c2cncnc2N2CCNCC2)cc1`, the “activity, negative = inhibition” value was -25.5%.
